Data as given in article PMC4552634, “A New Set of Chemical Starting Points with Plasmodium falciparum Transmission-Blocking Potential for Antimalarial Drug Discovery” (PLoS ONE, 2015).
In all, about 13,000 compounds went through this assay and about 3,200 (25%) showed an effect of 50% or more. The list shows a part of the results.

system: P. falciparum stage V gametocytes; set-up: BacTiter-Glo ATP luminescence viability of purified stage V gametocytes in 384-well plates, per cent inhibition versus DMSO; conditions: 48 h, 5 µM; inhibitor

Row | SMILES | % Inhibition [%]
1 | Cc1cc2nc(-c3ccc(SCC(=O)Nc4ccc5c(c4)OCCO5)nc3)[nH]c2cc1C [TCMDC-125353] | 21.88
2 | COC(=O)CCCCOc1c(OC)cc(Cc2cnc(N)nc2N)cc1OC [TCMDC-137353] | 24.77
3 | O=c1cc(NCCCNCc2cc(Br)cs2)[nH]c2ccccc12 [TCMDC-139310] | -17.04
4 | CN1CCC(C(=O)N(Cc2ccc(-c3ccc(CNCCc4ccc(S(C)(=O)=O)cc4)cn3)cc2)Cc2ccc3c(c2)OCO3)CC1 [TCMDC-141505] | 98.95
5 | O=C(NCCOc1ccccc1)[C@H](Cc1ccccc1)Nc1ccnc(NCC2CCCCC2)n1 [TCMDC-134710] | 2.198
6 | Cc1ccc(-c2nc(N3CCN(C(=O)c4ccco4)CC3)c3ccccc3n2)cc1 [TCMDC-124779] | -11.86
7 | CN1CCN(CCCNCc2cccc(Nc3nccc(Nc4ccc(Oc5ccccc5)cc4)n3)c2)CC1 [TCMDC-138616] | 109.5
8 | CCn1ccc2c(N3CCCS3(=O)=O)cc(C(=O)N[C@@H](Cc3ccccc3)[C@H](O)CNC3CCCCC3)cc21 [TCMDC-135315] | 41.25
9 | N#Cc1ccc2c(c1)CCN(CCC1CCC(NC(=O)/C=C/c3cccc4ccccc34)CC1)CC2 (stereo not shown) [TCMDC-139777] | -39.21
10 | CC1(C)N=C(N)N=C(N)N1OCCCCOc1ccccc1 [TCMDC-131658] | 4.25
11 | O=C(CSc1n[nH]c(=O)n1Cc1ccccc1)Nc1ccccc1-c1ccccc1 [TCMDC-123557] | 0.01985
12 | O=C(NC1CC1c1ccccc1)N(CCCn1ccnc1)Cc1csc(-c2ccc(CNCc3ccccc3)cc2)n1 (stereo not shown) [TCMDC-141644] | 86.73
13 | CCCN(Cc1nnc(-c2cccs2)o1)C(=O)CSc1nnnn1-c1ccc(C)c(C)c1 [TCMDC-125240] | 7.835
14 | O=C1NCN(c2ccc(O)cc2)C12CCN(CCCC(c1ccc(F)cc1)c1ccc(F)cc1)CC2 [TCMDC-138052] | -32.4
15 | O=C(NCc1cccc(Br)c1)c1ccc(CNC2CCN(Cc3ccccc3)CC2)cc1 [TCMDC-140788] | 24.75
16 | CCCCNc1nc(NCCCC)c2c(C)c(Cc3ccccc3)c(NCCCC)nc2n1 [TCMDC-138062] | 134
17 | Cc1ccc(-c2cc(C(=O)Nc3ccc(S(=O)(=O)N4CCCCC4C)cc3)[nH]n2)c(O)c1 (stereo not drawn) [TCMDC-124908] | -44.76
18 | CC(C)CN(c1nc(C(=O)NNC(=O)[C@H](CC2CC2)NC(=O)c2cc3cc(OCCN(C)C)ccc3o2)cs1)C1CC1 [TCMDC-139231] | -13.37
19 | CC(C)c1ccc(NC(=O)c2ccc(C(=O)NC3CCN(Cc4ccccc4)CC3)cc2)cc1 [TCMDC-136752] | -24.91
20 | CCC1CCCCN1S(=O)(=O)c1ccc(NC(=O)c2cc(C)on2)cc1 (stereo not shown) [TCMDC-124618] | -16.01
21 | Cc1cccc(CN2CCCN(Cc3ccc(C(=O)Nc4ccc(C(C)(C)C)cc4)cc3)CC2)c1 [TCMDC-136434] | -28
22 | Oc1ccc(CN2CCC(N3CCN(CCc4ccccc4)CC3)C(O)C2)cc1Cl (stereo not drawn) [TCMDC-124627] | 21.13
23 | Cc1cc(NC(=O)c2cccs2)ccc1OC1CCN(Cc2ccc(F)cc2)CC1 [TCMDC-133743] | 2.358
24 | Cc1ccc(NS(=O)(=O)c2cccs2)cc1-c1cccc(C(=O)Nc2ccc(F)cc2)c1 [TCMDC-133590] | -57.86
25 | Nc1nc(N)c2c(Sc3ccccc3)cccc2n1 [TCMDC-131943] | 8.754
26 | CCN(CCNS(C)(=O)=O)c1ccc(N)c(C)c1 [TCMDC-125836] | 123.9
27 | c1csc(-c2nc(NCC3CCCO3)ncc2-c2ccsc2)n1 (stereo not drawn) [TCMDC-125365] | 7.159
28 | Cc1[nH]c(C)c(-c2ccc(Br)cc2)c(=O)c1Cl [TCMDC-135043] | 62.53

Row | SMILES | % Inhibition [%]
29 | CC(C)(C)C(Cn1ccnc1)NCc1cn[nH]c1-c1ccc(-c2ccccc2)cc1 (stereo not shown) [TCMDC-124639] | 18.54
30 | N#Cc1cccc(C(=O)Nc2cccc(-c3ccc(C(=O)NCCCN4CCOCC4)cc3)c2)c1 [TCMDC-133694] | -17.34
31 | Cc1nnsc1C(=O)Nc1cccc(-c2cccc(-c3nc4c(C)cccc4[nH]3)c2)c1 [TCMDC-137086] | -18.91
32 | COC1(C)Oc2ccc3cccc([N+](=O)[O-])c3c2C1=O (stereo not shown) [TCMDC-131378] | -5.605
33 | NC1CCN(Cc2ccc(-c3ccc(-c4nc5ccccc5[nH]4)s3)cc2)C1 (stereo not drawn) [TCMDC-133847] | 76.03
34 | O=C(Cc1cccc(O)c1)Nc1ccc(-c2cccc(-c3nc4ccc(C(F)(F)F)cc4[nH]3)c2)cc1 [TCMDC-132176] | 0.6072
35 | COc1ccc2nccc([C@@H](O)CN3CCC(NCc4cc5ccccc5s4)CC3)c2c1 [TCMDC-140684] | 1.924
36 | Cc1nnsc1C(=O)Nc1cccc(-c2ccc(-c3nc4cccc(C)c4[nH]3)s2)c1 [TCMDC-137091] | 82.4
37 | CCCCCC1c2[nH]c3ccccc3c2CCN1C(=O)OCc1ccccc1 (stereo not shown) [TCMDC-134554] | -7.791
38 | Oc1ccc(Nc2ccnc3cc(Cl)ccc23)cc1 [TCMDC-125528] | -45.78
39 | Cc1cccc(Nc2nccc(NCC(O)c3ccc(C(F)(F)F)cc3)n2)c1 (stereo not shown) [TCMDC-136592] | -12.82
40 | CC(C)[C@H](NC(=O)NC1CCC(CCN2C3CCC2CC(OC(=O)C(CO)c2ccccc2)C3)CC1)C(O)(c1ccccc1)c1ccccc1 (stereo partly shown) [TCMDC-136457] | -19.47
41 | COCc1ccc(CN2CCC(C(=O)Nc3ccc(-c4nc5ccccc5[nH]4)cc3)CC2)o1 [TCMDC-124678] | -40.1
42 | CCN(CC)CCCCCNc1c2ccc(Cl)cc2nc2ccc(OC)cc12 [TCMDC-137514] | 94.78
43 | O=C(Nc1nc2ccc(Cl)cc2s1)c1csnn1 [TCMDC-125073] | -15.98
44 | Cc1cccc2[nH]c(-c3ccc(-c4cccc(NC(=O)C(C)CN5CCN(C)CC5)c4)cc3)nc12 (stereo not shown) [TCMDC-137144] | 36.55
45 | COc1ccc2c(NN=Cc3cccc(Cl)c3)cc(C)nc2c1 [TCMDC-142080] | 55.62
46 | COc1ccc(CNC2CCN(C)CC2)cc1-c1ccc(S(=O)(=O)NC2CCC2)c(F)c1 [TCMDC-132263] | 28.54
47 | CN1CCCc2ccc(NC(=O)C=Cc3ccc(-c4ccc(F)cc4F)o3)cc2C1 [TCMDC-134124] | 39.53
48 | Cc1ccc(NC(=O)Nc2ccc(Cl)c(C(F)(F)F)c2)cc1-c1ccc(C(=O)NCCN2CCOCC2)cc1 [TCMDC-133589] | 4.722
49 | COCC(=O)N(Cc1ccccc1-c1cccc(CNCCc2ccccc2)c1)C1CCN(Cc2ccccc2)CC1 [TCMDC-140533] | 103.5
50 | COc1ccc2nc(-c3ccc(F)cc3)cc([C@@H](O)[C@@H]3C[C@@H]4CCN3CC4C=NO)c2c1 (stereo partly shown) [TCMDC-141395] | 28.31
51 | CCN(C(=O)NC)C1c2cc(C#N)ccc2OC(C)(C)C1O (stereo not shown) [TCMDC-131556] | 13.93
52 | O=C(/C=C/c1ccc(Cl)c(Cl)c1)NCCCCCN1CCCN(C(=O)Nc2cccc(Cl)c2)CC1 [TCMDC-135749] | -36.61
53 | Cc1noc(C)c1-c1cccc(CNCc2ccc(-c3ccc(-c4nc5ccccc5[nH]4)s3)cc2)c1.O=C(O)C(F)(F)F [TCMDC-133049] | 5.306
54 | O=C(/C=C/c1ccc(Cl)c(Cl)c1)NC1CCC(N2CCC(c3c[nH]c4ccc(O)cc34)CC2)CC1 (stereo not shown) [TCMDC-139812] | 98.54
55 | COc1cc2nc(N3CCC(CNC(=O)c4cccc5cc[nH]c45)CC3)nc(N)c2cc1OC [TCMDC-138184] | 101.1
